Here are results for 40 sequences from the OligoGym collection.
Note: reference of the scale not given here.

The target of the first test is CEACAM7. In words: pooled miR-30 sensor sort-seq; sequence = guide strand. The settings on record: shRNA.
In turn, TTCATTCACAAGATTTTCTTTT showed a sensor-assay potency score (higher = more potent) of -0.349.

On to TATATTGTCTCTCGACCGTTGT, for which the sensor-assay potency score (higher = more potent) is -0.124.

On to TATCTTTGTTCTCCACCGGATT, for which the sensor-assay potency score (higher = more potent) was -1.29.

TACTTCTTCATTCACAAGATTT showed a sensor-assay potency score (higher = more potent) of -1.52.

The sequence TCGATAGTTGGCATGCACCCTT returned a sensor-assay potency score (higher = more potent) of -0.656.

On to TTCTTTTATAACGTGTAGGGTA, for which the sensor-assay potency score (higher = more potent) is -0.399.

In the case of TAGAATTGTCTGGTTACTTCTT, the sensor-assay potency score (higher = more potent) is -0.107.

On to TTATATTTTTTACATATCCTAT, for which the sensor-assay potency score (higher = more potent) was -0.681.

For ATATCCTATAATTCGATAGTTG, the sensor-assay potency score (higher = more potent) was -1.04.

Sequence AACTCTAACAGGGACCACCGTG displayed a sensor-assay potency score (higher = more potent) of -1.13.

In turn, AAGATTTTCTTTTATAACGTGT showed a sensor-assay potency score (higher = more potent) of 0.163.

For TTGTCTCTCGACCGTTGTGTGC, the sensor-assay potency score (higher = more potent) was -1.35.

TAACGTTCTGGATCAGCAGGGT showed a sensor-assay potency score (higher = more potent) of 0.257.

The target in the next test is CELA2A. Described as above. The settings on record: shRNA.
The sequence TCTTAGAGACACTGACTGCCAG yielded a sensor-assay potency score (higher = more potent) of -0.61.

Take TGTGGTAGTAGTTGCAGCCGAG: the sensor-assay potency score (higher = more potent) was -0.0375.

With TACCACTTGCCATTGGAGCTGT, the sensor-assay potency score (higher = more potent) amounted to 0.0148.

Consider TTATATTATTTTCCTTCTGTGA, for which the sensor-assay potency score (higher = more potent) was -1.25.

On to ATGTAATTGGAGACCCGCGTGA, for which the sensor-assay potency score (higher = more potent) was -0.77.

Sequence ATACTGGTTTTCACGCTGCTGC yielded a sensor-assay potency score (higher = more potent) of -1.06.

The sequence TTGGTTGGAGTTCCAGTCCTTG gave a sensor-assay potency score (higher = more potent) of -0.732.

As for TAGTAGTTGCAGCCGAGGCGAG, the sensor-assay potency score (higher = more potent) was -1.3.

For the sequence TTGCAGCTGGAGATCACGCCAT, the sensor-assay potency score (higher = more potent) was -0.881.

TTGTGGTAGTAGTTGCAGCCGA returned a sensor-assay potency score (higher = more potent) of -0.632.

As for AATCTTAGAGACACTGACTGCC, the sensor-assay potency score (higher = more potent) worked out at 0.508.

In the case of TTCTTCACCGCCAACCACCCTA, the sensor-assay potency score (higher = more potent) is -0.855.

The target of a further test is CENPE. The description is as above. The settings on record: shRNA.
For TTGAGAGTCTATGTATTCCTGT, the sensor-assay potency score (higher = more potent) was 0.505.

Sequence TTTGTCAATAGTTTCCTGCTGC had a sensor-assay potency score (higher = more potent) of 0.514.

TTTTGTAGCACTGATTTCCTTT registered a sensor-assay potency score (higher = more potent) of -0.158.

In turn, TAACACTCTCTAACATTTGTTG had a sensor-assay potency score (higher = more potent) of 0.0489.

TGTAGTATCTGAGTCAACCTTA: the sensor-assay potency score (higher = more potent) was 0.878.

TATTTCACACATTTTCTCCTGA yielded a sensor-assay potency score (higher = more potent) of 0.76.

TATAGTACCATTGTAGCCTTGT: the sensor-assay potency score (higher = more potent) worked out at 0.768.

As for TTGGAGTTCATTTTTCTCCTGT, the sensor-assay potency score (higher = more potent) came out at 0.691.

On to TTGTGTGGTAGGATTAACCTGG, for which the sensor-assay potency score (higher = more potent) came out at 0.117.

For the sequence TTGAGTATCTATATTCATGTTA, the sensor-assay potency score (higher = more potent) was found to be 0.243.

Take TTGAAGAACTTCTTGCAGCCTC: the sensor-assay potency score (higher = more potent) stood at 0.172.

The sequence TTTATCAATAGTTTCTTGGTGC gave a sensor-assay potency score (higher = more potent) of 0.371.

In turn, TAGCTCTTGATGTAACATGAGG yielded a sensor-assay potency score (higher = more potent) of -1.24.

Turning to TTTATTTTTGTAACATAGCTTA, the sensor-assay potency score (higher = more potent) is -0.197.

On to TAGCTGTTCATTTTGCTGCTTT, for which the sensor-assay potency score (higher = more potent) is -0.023.
